PubChem BioAssay
Active and inactive are the calls of the source.

Columns and labels:
[1] = compounds binding Alexa647 anti-His antibody – biochemical, small-molecule microarray, 635 nm fluorescence, artefact control for SMM control protein annotation, primary screen (AID 1128); settings: higher = more signal;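 also: score merges feature fluorescence with signal-to-noise for each printed compound spot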
[2] = test system: Human papillomavirus type 1a E7 protein (residues 1-88); assay: HPV1a E7 small-molecule binders, primary screen, biochemical, small-molecule microarray, residues 1-88, 635 nm (AID 1129); settings: small-molecule microarray binding, fluorescence 635 nm; higher = more signal
[3] = biological target: Focal adhesion kinase 1 (Homo sapiens) (UniProt Q05397); assay: PTK2 protein binding on printed compound slides – biochemical, small-molecule microarray, 635/667 nm fluorescence, BSA, DTT, primary screen (AID 1130); settings: 635 nm fluorescence, higher = more signal;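 also: composite of spot emission at 667 nm and signal to noise over triplicate slides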
Chain of Focal adhesion kinase 1 (Homo sapiens) (Q05397 whole entry, looked up): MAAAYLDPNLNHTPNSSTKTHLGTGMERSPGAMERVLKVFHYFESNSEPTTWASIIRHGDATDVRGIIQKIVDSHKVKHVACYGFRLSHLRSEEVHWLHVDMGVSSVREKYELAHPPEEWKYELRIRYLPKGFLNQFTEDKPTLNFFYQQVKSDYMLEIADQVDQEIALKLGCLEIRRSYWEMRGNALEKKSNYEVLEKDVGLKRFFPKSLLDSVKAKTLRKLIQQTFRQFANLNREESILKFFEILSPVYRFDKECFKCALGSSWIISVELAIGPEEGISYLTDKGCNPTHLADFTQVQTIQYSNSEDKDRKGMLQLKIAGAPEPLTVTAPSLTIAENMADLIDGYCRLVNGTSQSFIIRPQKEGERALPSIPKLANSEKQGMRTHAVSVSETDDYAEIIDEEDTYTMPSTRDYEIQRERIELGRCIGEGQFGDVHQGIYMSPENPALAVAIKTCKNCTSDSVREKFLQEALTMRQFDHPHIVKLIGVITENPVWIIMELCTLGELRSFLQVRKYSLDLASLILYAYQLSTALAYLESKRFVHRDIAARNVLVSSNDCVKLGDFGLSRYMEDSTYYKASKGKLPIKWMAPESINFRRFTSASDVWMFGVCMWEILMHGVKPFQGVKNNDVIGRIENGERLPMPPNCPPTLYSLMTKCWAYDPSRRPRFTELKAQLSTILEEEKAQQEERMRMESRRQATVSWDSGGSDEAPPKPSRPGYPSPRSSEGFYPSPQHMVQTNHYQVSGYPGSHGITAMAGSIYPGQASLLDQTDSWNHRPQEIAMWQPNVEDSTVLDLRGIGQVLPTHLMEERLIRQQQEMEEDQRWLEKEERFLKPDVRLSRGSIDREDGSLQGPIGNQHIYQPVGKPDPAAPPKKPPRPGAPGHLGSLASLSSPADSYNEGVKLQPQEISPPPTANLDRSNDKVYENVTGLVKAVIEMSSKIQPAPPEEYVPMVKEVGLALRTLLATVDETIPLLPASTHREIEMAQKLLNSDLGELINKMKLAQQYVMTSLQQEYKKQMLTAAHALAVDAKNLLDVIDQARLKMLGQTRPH

[4] = test system: Fibrinogen (Alexa647-labelled); assay: Alexa647-fibrinogen binding to printed small molecules – biochemical, small-molecule microarray, 635/667 nm fluorescence, artefact control for SMM control-protein annotation, profiling panel (AID 1131); settings: fibrinogen-A647 binding fluorescence, higher = more signal;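 also: z-score merges 667 nm fluorescence with per-spot signal-to-noise over triplicate slides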
[5] = biological target: Follistatin (Homo sapiens) (UniProt P19883); assay: FST protein binding to printed compounds – biochemical, small-molecule microarray, 635/667 nm fluorescence, primary screen (AID 1132); settings: 635 nm fluorescence, higher = more signal
Chain of Follistatin (Homo sapiens) (P19883 whole entry, looked up): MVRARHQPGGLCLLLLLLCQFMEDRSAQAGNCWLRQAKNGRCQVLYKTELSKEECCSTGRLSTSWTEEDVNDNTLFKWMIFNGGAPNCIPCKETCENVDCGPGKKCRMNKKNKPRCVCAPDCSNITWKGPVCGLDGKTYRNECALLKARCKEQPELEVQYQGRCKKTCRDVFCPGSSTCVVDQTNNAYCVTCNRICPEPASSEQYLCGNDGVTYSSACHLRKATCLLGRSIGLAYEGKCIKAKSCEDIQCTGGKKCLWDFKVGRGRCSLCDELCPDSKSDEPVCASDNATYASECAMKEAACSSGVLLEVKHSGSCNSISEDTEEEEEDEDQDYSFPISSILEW

[6] = biological target: Fibroblast growth factor 2 (Homo sapiens) (UniProt P09038); assay: basic fibroblast growth factor binding to printed compounds – biochemical, small-molecule microarray, 635/667 nm fluorescence, primary screen (AID 1133); settings: FGF2, fluorescence 635/667, higher = more signal
Chain of Fibroblast growth factor 2 (Homo sapiens) (P09038 whole entry, looked up): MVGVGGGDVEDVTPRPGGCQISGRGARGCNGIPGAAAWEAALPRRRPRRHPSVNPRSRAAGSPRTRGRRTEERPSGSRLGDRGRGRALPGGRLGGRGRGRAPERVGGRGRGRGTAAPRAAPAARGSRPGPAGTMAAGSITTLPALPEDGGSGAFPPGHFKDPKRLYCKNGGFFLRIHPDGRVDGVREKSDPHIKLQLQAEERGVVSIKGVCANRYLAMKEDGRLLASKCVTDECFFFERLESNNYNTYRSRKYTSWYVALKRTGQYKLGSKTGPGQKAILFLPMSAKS

[7] = JC-1 mitochondrial potential readout, lung cancer cells – cell-based, A549, JC-1 fluorescence, basal, 24 h, 100 nL, profiling panel (AID 1138); settings: higher = more signal;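 also: A549 lung adenocarcinoma cells under basal conditions with no added stimulus; test concentration not given here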
Lefty1 = Lefty1 protein binding to printed compounds – biochemical, small-molecule microarray, 635/667 nm fluorescence, primary screen (AID 1139); settings: fluorescence 635/667, higher = more signal
[8] = test system: wheat germ agglutinin (Triticum aestivum), Alexa647-labelled; assay: Alexa647-WGA lectin binding to printed small molecules – biochemical, small-molecule microarray, 635/667 nm fluorescence, artefact control for SMM control-protein annotation, profiling panel (AID 1140); settings: WGA-A647 binding, 635 nm fluorescence, higher = more signal;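 also: score merges 667 nm feature emission with signal to noise over triplicate slides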
[9] = biological target: Luciferin 4-monooxygenase (Photinus pyralis) (UniProt P08659); assay: inhibition of purified Photinus pyralis luciferase – biochemical, luminescence, purified enzyme, 2006 set, primary screen (AID 1141); settings: purified firefly luciferase, SteadyGlo luminescence, 30 min; higher = more signal, called active from +8 up or from −8 down;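 also: cell-free assay with purified firefly luciferase at 100 ng per well in PBS; test concentration not given here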
Chain of Luciferin 4-monooxygenase (Photinus pyralis) (P08659 whole entry, looked up): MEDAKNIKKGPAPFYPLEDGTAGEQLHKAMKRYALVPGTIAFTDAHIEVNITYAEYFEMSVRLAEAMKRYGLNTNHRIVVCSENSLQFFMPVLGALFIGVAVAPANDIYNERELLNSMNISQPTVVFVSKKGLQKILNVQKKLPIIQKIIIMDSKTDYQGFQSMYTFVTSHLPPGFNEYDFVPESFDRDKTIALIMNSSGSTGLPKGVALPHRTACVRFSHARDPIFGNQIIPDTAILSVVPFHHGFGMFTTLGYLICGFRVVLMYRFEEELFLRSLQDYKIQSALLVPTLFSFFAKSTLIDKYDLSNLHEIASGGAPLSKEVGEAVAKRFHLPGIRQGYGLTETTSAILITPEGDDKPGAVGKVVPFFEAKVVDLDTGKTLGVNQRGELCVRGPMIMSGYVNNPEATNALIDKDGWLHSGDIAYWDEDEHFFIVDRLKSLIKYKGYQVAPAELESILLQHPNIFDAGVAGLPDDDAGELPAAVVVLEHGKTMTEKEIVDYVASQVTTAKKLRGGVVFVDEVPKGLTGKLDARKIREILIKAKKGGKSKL

| Structure (SMILES) | composite z-score [1] | composite z-score [2] | composite z-score [3] | composite z-score [4] | composite z-score [5] | composite z-score [6] | z-score [7] | composite z-score (Lefty1) | composite z-score [8] | z-score [9] |
| --- | --- | --- | --- | --- | --- | --- | --- | --- | --- | --- |
| C=CCNC(=O)[C@H]1[C@@H]2C(=O)O[C@@H](c3ccccc3)[C@@H](c3ccccc3)N2[C@@H](c2ccccc2OCCO)[C@]12C(=O)N(C(=O)OCCOC)c1ccc(C#CCC(C(=O)OC)C(=O)OC)cc12 | 2.1 | 1.2 | 0.751 | 0.709 | 1.24 | 1.06 | -1.18 | 0.779 | 1.08 | -0.509 (inactive) |
| O=C(O)[C@@H]1Cc2c([nH]c3ccccc23)[C@@H](c2ccccc2)N1 | 0.247 | 0.299 | 0.948 | 0.651 | 0.607 | 0.197 | 0.375 | 0.244 | 0.0252 | -0.0866 (inactive) |
| COC(=O)C1=CC(c2ccc(CO)cc2)=CC(C2CC2)N(Cc2sc3ccccc3c2Cl)C=C1C(=O)OC (stereo not given) | 3.42 | 1.19 | 1.46 | 0.896 | 0.851 | 0.3 | 2.04 | 0.573 | 1.49 | -1.55 (inactive) |
| Cc1ccc(N2C(=O)c3ccccc3[C@](C)(C(=O)O)[C@@H]2c2ccc(CO)cc2)nc1 | -0.763 | -0.914 | -0.594 | -0.912 | -1.04 | -1.12 | 1.08 | -1.28 | -0.576 | -1.46 (inactive) |
| O=C1C2C=CC(C(O)C#Cc3ccccc3)N(Nc3ccccc3)C2C(=O)N1c1ccccc1 (stereo not given) | 1.1 | 0.356 | 0.0485 | 0.941 | 0.108 | -0.0859 | -0.136 | -0.67 | 1.23 | -0.934 (inactive) |
| CN(C)CCCC[C@@H]1NC(=O)[C@@H]2C[C@H](C(=O)O)[C@H](c3ccc(O)cc3)N2C1=O | 1.34 | 0.704 | 0.324 | 0.166 | 1.37 | 1.35 | -0.0467 | 1.64 | 0.176 | -0.486 (inactive) |
| C[N+](C)(C)CCCC[C@@H]1NC(=O)[C@H]2C[C@@H](C(=O)NCc3ccc(F)cc3)[C@@H](c3cccc(OCCO)c3)N2C1=O | 1.02 | 0.431 | 1.05 | 0.14 | 1.46 | 1.85 | 1.3 | 1.07 | 0.0979 | -0.908 (inactive) |
| CCN1C(C)=C(C(=O)OC)[C@@H](c2ccccc2)N2C(=O)[C@](O)(C(=O)OC)[C@@H](c3ccccc3)C(C(C)=O)=C12 | 0.189 | 0.0108 | -0.413 | -1.11 | 0.679 | 1.05 | -0.21 | 1.1 | -0.531 | -1.03 (inactive) |
| CO[C@@H]1COC(=O)[C@H](C)NC(=O)CC=C[C@@H](C)[C@H](NS(=O)(=O)c2ccc(C)cc2)COC(=O)CC=C[C@@H]1C | 0.373 | 0.0643 | -0.181 | -0.412 | -0.268 | 0.0544 | 1.43 | -0.0101 | -0.872 | -1.11 (inactive) |
| CO[C@@H]1COC(=O)CC=C[C@H](C)COC(=O)[C@H](Cc2ccccc2)NC(=O)CC=C[C@H]1C | 0.236 | -1.13 | -0.389 | -0.811 | 0.997 | 1.38 | 1.5 | 1.54 | -1.61 | -0.964 (inactive) |
| COC(=O)Cn1c(C(=O)N2CCCC2)cc2c1C[C@H]1CN(C(=O)c3ccccc3)[C@@](Cc3ccccc3)(C(=O)OC)[C@@H]21 | 1.64 | 0.684 | 0.714 | 1.01 | 0.0488 | -0.684 | 0.367 | 0.142 | 1.43 | 0.659 (inactive) |
| COc1cc(CO)cc(I)c1O[C@H]1C=C(C(=O)NCCO)C[C@@H](NCCc2c[nH]c3ccccc23)[C@@H]1O | 0.876 | 0.579 | -0.0981 | 0.824 | 0.792 | 0.243 | 0.898 | 0.28 | 1.21 | 0.47 (inactive) |
| CCCNC(=O)[C@@]1(Sc2ccc(C)cc2)CC(=O)N(Cc2ccccc2Cl)[C@@H]1c1ccc(CO)cc1 | 1.12 | 1.15 | 0.29 | 0.789 | 1.42 | 1.6 | 1.02 | 1.19 | 1.18 | -0.0629 (inactive) |
| COCCOC(=O)N1C(=O)[C@@]2(c3ccccc31)[C@H](C(=O)N1CCc3cc(OC)c(OC)cc3C1)[C@H]1C(=O)O[C@H](c3ccccc3)[C@H](c3ccccc3)N1[C@@H]2c1ccccc1OCCO | 1.86 | 1.18 | 0.989 | 0.938 | 1.13 | 0.349 | 0.679 | 0.762 | 1.02 | -1.69 (inactive) |
| C=CC[C@@]1(C(=O)N2CCOCC2)N=C(c2ccc(OCCCO)cc2)O[C@@H]1c1ccccc1 | 0.805 | 1.19 | 1.57 | -0.0135 | -0.338 | -0.355 | 1.89 | -1.02 | 0.868 | -0.871 (inactive) |
